Measured values: PubChem BioAssay (NCI)
Compounds without any hit were thinned out: in the full panel of roughly 83,000, 20% have a hit.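 Negative percent growth values reflect cell death: -40 means 40% of the cells present at the start died, and -100 means all died.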 Activity calls are given as the source filed them. The calls were made as follows: active = growth percent below 10; inactive = the rest.

Columns and labels:
Experiment in all cases: NCI-60 one-dose screen, 48 h (100 = growth as untreated, 0 = no growth, -100 = all killed)
[1] = test system: NCI-H23 lung; conditions: 10 µM unless noted
[2] = test system: NCI-H226 lung; conditions: 10 µM unless noted
[3] = test system: NCI-H322M lung; conditions: 10 µM unless noted
[4] = test system: HOP-62 NSCLC; conditions: 10 µM unless noted
[5] = test system: HOP-92 NSCLC; conditions: 10 µM unless noted
[6] = test system: NCI-H522 lung; conditions: 10 µM unless noted
[7] = test system: A549/ATCC NSCLC; conditions: 10 µM unless noted
[8] = test system: 786-0 renal; conditions: 10 µM unless noted
[9] = test system: COLO 205 colon; conditions: 10 µM unless noted
[10] = test system: DU-145 prostate; conditions: 10 µM unless noted
[11] = test system: K-562 leukemia; conditions: 10 µM unless noted
[12] = test system: MALME-3M melanoma; conditions: 10 µM unless noted
[13] = test system: MDA-MB-231 breast; conditions: 10 µM unless noted
[14] = test system: RXF 393 renal; conditions: 10 µM unless noted
[15] = test system: SF-268 CNS; conditions: 10 µM unless noted
[16] = test system: SF-295 CNS; conditions: 10 µM unless noted
[17] = test system: SF-539 CNS; conditions: 10 µM unless noted
[18] = test system: UACC-257 melanoma; conditions: 10 µM
[19] = test system: M14 melanoma; conditions: 10 µM unless noted

Measured: growth

Cn1cc(-c2nn3cc(-c4ccncc4)nc3s2)c2cc(Cl)ccc21
inactive: [1] 44.5% | [2] 86.1% | [3] 78.3% | [4] 67.4% | [6] 46% | [7] 64% | [8] 89.1% | [9] 31.9% | [10] 74.3% | [12] 48.2% | [13] 73.5% | [14] 75.9% | [15] 67.9% | [16] 35.1% | [17] 82.1% | [18] 89.1% | [19] 52.5%
active: [5] 0.128% | [11] -1.66%

CC(C)Sc1nc(NC2CC2)c(C#N)c(-c2ccccc2)n1
inactive: [1] 67.5% | [2] 69.8% | [3] 67.6% | [4] 71.5% | [5] 76.1% | [6] 89.2% | [7] 62.9% | [8] 35% | [9] 79.6% | [10] 99.1% | [11] 87.6% | [12] 57.1% | [13] 82% | [14] 77.5% | [15] 95.8% | [16] 72% | [17] 82.2% | [18] 102% | [19] 95.1%

Cc1ccc(-c2nnc3sc(C4=Cc5ccccc5OC=C4)nn23)cc1
active: [5] -34.7%
inactive: [1] 96.4% | [2] 96.4% | [3] 100% | [4] 121% | [6] 91% | [7] 92.3% | [8] 95% | [9] 120% | [10] 114% | [11] 104% | [12] 97.6% | [13] 94.1% | [15] 105% | [16] 98.9% | [17] 95.3% | [18] 88.4% | [19] 99.8%

C#Cc1ccc(NC(=O)c2ccc(/C=C/C(=O)c3nccn3C)cc2)c(F)c1
inactive: [1] 11.4% | [2] 42.8% | [3] 19.8% | [5] 67.5% | [6] 20.4% | [7] 19.9% | [8] 37.7% | [9] 73% | [10] 27.5% | [11] 12% | [12] 89.8% | [13] 23.6% | [14] 10.5% | [15] 28% | [16] 26.1% | [18] 64.7%
active: [4] 2.11% | [17] -22.5%

Cn1cc(-c2nn3cc(-c4cccnc4)nc3s2)c2cc(F)ccc21
inactive: [1] 93.9% | [2] 75% | [3] 87.8% | [4] 71.6% | [5] 60.5% | [6] 70.2% | [7] 94.4% | [8] 110% | [9] 83.2% | [10] 98.1% | [12] 70.3% | [13] 67% | [14] 103% | [15] 112% | [16] 92.5% | [17] 80.3% | [19] 84.8%

CCN1C/C(=N\S(=O)(=O)c2ccccc2)N(CC)C1=S
inactive: [1] 94.1% | [2] 101% | [3] 101% | [4] 105% | [5] 139% | [6] 94.3% | [7] 98.5% | [8] 96.6% | [9] 107% | [10] 117% | [11] 98.8% | [12] 100% | [13] 104% | [14] 117% | [15] 104% | [16] 103% | [17] 102% | [18] 97.6% | [19] 99%

C=CCn1c(SCC(=O)c2ccc(OC)cc2)nnc1-c1ccc(OC)cc1
inactive: [1] 97.6% | [2] 87.1% | [3] 97.4% | [4] 102% | [5] 88.9% | [6] 99% | [7] 99.2% | [8] 99.4% | [9] 98.8% | [10] 99.8% | [11] 94.7% | [12] 96.4% | [13] 94.9% | [14] 87.9% | [15] 95.2% | [16] 97.7% | [17] 100% | [18] 96.8% | [19] 90.9%

COc1cc(-c2nc(SCc3ccc(C)cc3)[nH]c(=O)c2C#N)ccc1OCc1ccccc1
inactive: [1] 106% | [2] 96.2% | [3] 104% | [4] 104% | [5] 113% | [6] 95.6% | [7] 102% | [8] 103% | [9] 119% | [10] 106% | [11] 87.9% | [12] 94.5% | [13] 104% | [14] 108% | [15] 97.6% | [16] 106% | [17] 101% | [18] 96.9%

O=S(=O)(Nc1cc(Cl)cc(Cl)c1)c1ccc(-c2cnc(C3CC3)o2)cc1
inactive: [1] 42.9% | [2] 43.4% | [3] 49.9% | [4] 43.1% | [5] 64.6% | [6] 33.9% | [7] 43.1% | [8] 50.3% | [9] 14.2% | [10] 22.3% | [11] 14.4% | [12] 60.4% | [13] 47.5% | [15] 66.6% | [16] 17.4% | [17] 13.7% | [18] 75.1% | [19] 19.9%
active: [14] 8.4%

COc1ccc2c(C3=C(c4c[nH]c5ccccc45)C(=O)N(O)C3=O)coc2c1
inactive: [1] 93% | [2] 74.9% | [3] 96.8% | [4] 84.7% | [5] 96% | [6] 68.4% | [7] 96.6% | [8] 93.8% | [9] 99.2% | [10] 103% | [12] 94.8% | [13] 78.3% | [14] 105% | [15] 101% | [16] 103% | [17] 93.3% | [19] 94.4%

CCCCCCCCCC[C@@H](C)[C@@H]1CC(=O)N[C@H]([C@@H](C)O)C(=O)N[C@@H](C)C(=O)N[C@H](C)C(=O)N[C@@H](CCC(N)=O)C(=O)N[C@H](Cc2ccc(O)cc2)C(=O)N[C@@H](C(C)CC)C(=O)O1 (some centres undefined)
inactive: [1] 35.6% | [2] 42.1% | [3] 89.1% | [4] 73.9% | [5] 43.3% | [6] 36.1% | [7] 47.6% | [8] 91.8% | [9] 66% | [10] 57.1% | [11] 40.6% | [12] 65.7% | [13] 96.6% | [14] 97.5% | [15] 84.8% | [16] 36.2% | [17] 60.5% | [19] 79.4%

O=C(NCCNc1cc(-c2cn(-c3ccccc3)nc2-c2cccc(O)c2)ccn1)Nc1ccc(Cl)c(C(F)(F)F)c1
inactive: [1] 41.3% | [2] 81.5% | [3] 68.4% | [4] 85.3% | [5] 44% | [6] 72.5% | [7] 61.8% | [8] 64.6% | [9] 92.9% | [10] 94.6% | [11] 35.5% | [12] 83% | [13] 36% | [14] 15.3% | [15] 48.6% | [17] 40.2% | [18] 89.6% | [19] 48.3%
active: [16] 7.84%

CCN(CC)c1ccc2cc(C(=O)NCCOCCOCCOCCn3cc(CCC(=O)Nc4ccc(C(=O)c5ccc(NC(=O)OC(C)(C)C)cc5)cc4)nn3)c(=O)oc2c1
inactive: [1] 61.7% | [2] 20.3% | [3] 74.5% | [4] 53.5% | [5] 85.7% | [6] 28.4% | [7] 73.1% | [8] 73.2% | [9] 38.2% | [10] 61.8% | [11] 38.3% | [12] 83.9% | [13] 53.7% | [14] 69.8% | [15] 65% | [16] 43.3% | [17] 79.5% | [18] 63.1%

COc1cnc2c(c1)C(=O)c1c-2n(CCCNCC2CC2)c(=O)c2cc(F)ccc12
inactive: [15] 14.6% | [19] 15%
active: [1] -44.5% | [2] -14.1% | [3] -1.44% | [4] -31.6% | [5] -5.96% | [6] -55.3% | [7] -61.9% | [8] -32.4% | [9] -45.8% | [10] 4.61% | [12] -12.2% | [13] -25.2% | [14] -47.5% | [16] -7.51% | [17] -65.6%

CCN(CC)CCN1C(=O)c2c(c3c4cccnc4[nH]c3c3ccc4ccccc4c23)C1=O
inactive: [1] 60.3% | [2] 79.4% | [3] 76.7% | [4] 38.4% | [5] 91.9% | [6] 65.4% | [7] 60% | [8] 60.9% | [9] 72.1% | [10] 54.7% | [11] 18.7% | [12] 86.7% | [13] 89.7% | [14] 78.8% | [15] 50.3% | [16] 35.4% | [17] 76.5% | [18] 98.2% | [19] 61.1%

CNC(=O)c1cc(Oc2ccc3nc(NC(=O)c4ccc(CN5CCCN(C)CC5)c(C(F)(F)F)c4)sc3c2)ccn1
active: [6] -56.6% | [8] -76.3% | [9] -64.4% | [11] -39.9% | [12] -69.7% | [13] -21.9% | [14] -46.4% | [16] -34.8% | [17] -82.5% | [18] -88.4% | [19] -88%
inactive: [1] 23% | [2] 82.9% | [3] 32.2% | [4] 11.5% | [5] 37.7% | [7] 39.9% | [10] 40.2% | [15] 58%

COc1ccc(NC2=C(Cl)C(=O)C(C)=C(C)C2=O)cc1
inactive: [1] 83.7% | [2] 99% | [3] 100% | [4] 95.6% | [6] 85.6% | [7] 98.3% | [8] 113% | [9] 109% | [10] 106% | [12] 99.8% | [14] 100% | [15] 96% | [16] 100% | [17] 103% | [18] 85.5% | [19] 95.5%
active: [5] -2.54% | [11] 5.78% | [13] -15.1%

COc1ccc(NC(=O)Cn2cc(CN3C(=O)c4ccc([N+](=O)[O-])cc4C3=O)nn2)cc1
inactive: [1] 99.7% | [2] 96.4% | [3] 106% | [4] 107% | [6] 99.9% | [7] 102% | [8] 107% | [9] 122% | [10] 113% | [11] 98.1% | [12] 101% | [13] 91.4% | [15] 109% | [16] 113% | [17] 100% | [18] 97.7% | [19] 108%
